± gives the standard deviation.
system: MILI (PIWIL2) piRISC loaded with piRNA #1 (26 nt); assay: pre-steady-state target cleavage rate (min^-1); guide: piRNA #1 5'p-UGAGGUAGUAGGUUGUAUAGUAUCCA; higher = faster piRNA-guided slicing of the target; details: auxiliary factor: 500 nM mouse GTSF1;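 further: 1 nM active piRISC with 0.1 nM target library at 33 °C single turnover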
How it was run: (§1)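 Reactions were run for 0–8 or 0–960 min at 33 °C in HEPES–potassium acetate buffer, combining 1 nM active affinity-purified piRISC with one synthetic guide, […] transcribed, DNA-blocked target RNA library and, in some cases, 500 nM GTSF1 partner protein. Sequencing of uncleaved targets followed, with normalisation to depth and to weakly complementary targets. Three trials were pooled, k3 was capped at 0.0001 min^-1, and the pre-steady-state cleavage rate was taken from a burst-and-steady-state fit.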

Sequence | pre-steady-state target cleavage rate
GGAGACCUUACUAUACAACCUACUACCUCC [g2:g22:cont:t1C] | 0.172 ± 0.017
GGAGUGGAUACUAUACAACCUACUACGACA | 0.0497 ± 0.008
GGAGAGGAUACUAUACAACCGACUACCUCA | 0.00439 ± 0.0027
GGAGACCAUACUAUACAACUACUACCUCA | 0.0423 ± 0.0075
GGAGACCUAAGUUUACAACCUACUACCUCA | 0.0168 ± 0.0041
GGAGACGUUACAAUACAACCUACUACCUCA | 0.163 ± 0.015
GGAGACGAAACUAUUCAACCUACUACCUCA | 0.198 ± 0.021
GGAGACGAUACUAUACAACCUACUACCUAA | 0.153 ± 0.015
GGAGACGAUACUUUACAACCAACUACCUCA | 0.00466 ± 0.0023
GGAGAGGAUACUAUACAACCUAAUACCUCA | 0.0575 ± 0.01
GGAGAGGAUACUAUACAACCUACUACCUAA | 0.125 ± 0.011
GGAGACCUUAACUAUACAACCUACUACCUCA | 0.138 ± 0.01
GGAGAGGAUACUAUUCAACCUACUAGCUCA | 0.063 ± 0.014
GGAGACCUAUCUAUACAACCUACAACCUCA | 0.0886 ± 0.013
GGAGUGGAUACUUUACAACCUACUACCUCA | 0.174 ± 0.0092
GGAGAGGAUACUAUACAACCAACUACCUCA | 0.00747 ± 0.0023
GGAGUGGAUACUAUAUAACCUACUACCUCA | 0.191 ± 0.0088
GGAGACGAUACUAUAGUACCUACUACCUCA | 0.193 ± 0.013
GGAGACCUAUGAUUACAACCUACUACCUCA [g2:g17:cont:t1A] | 0.00593 ± 0.0026
GGAGUGGAUAGUAUACAACCUAGUACCUCA | 0.0556 ± 0.0099

Sequence | pre-steady-state target cleavage rate
GGAGACGCAUACUAUACAACCUACUACCUCA | 0.268 ± 0.024
GGAGAGGAUACUAAACAACCUACUACCUCA | 0.174 ± 0.012
GGAGUGCAUACUAUACAUCCUACUACCUCA | 0.313 ± 0.015
GGAGACGAAUCUAUACAACCUACUACCUCA | 0.146 ± 0.015
GGAGAGGAUACUAUUCAUCCUACUACCUCA | 0.273 ± 0.02
GGAGACCAUACUAUACAACCUACUACUCUCA | 0.331 ± 0.028
GGAGUGGAUACAAUACAACCUACUACGUCA | 0.0406 ± 0.0063
GGAGUGGUUACUAUACAACCUAGUACCUCA | 0.0547 ± 0.01
GGAGACGAUACUUUACAUCCUACUACCUCA | 0.257 ± 0.016
GGAGACCUAUCUAUACAACGUACUACCACA | 0.0153 ± 0.0035
GGAGUCCAUACUAUACAACCUACUACCUCA | 0.181 ± 0.015
GGAGUGGAUACUAUACAACGUUCUACCUCA | 0.00599 ± 0.0017
GGAGACCUUACUAUACAACCUACUCCCUCA | 0.0992 ± 0.015
GGAGUGGAUACUAUACAACCUACUUCCUCA | 0.00401 ± 0.0017
GGAGACCUAUGAAUCACAACCUACUACCUCA | 0.0111 ± 0.0034
GGAGAGGAUACUAUACAACCUAGCUACCUCA | 0.0538 ± 0.0062
GGAGACGAUACUAUACAACCAACAACCUCA | 0.00726 ± 0.0036
GGAGAGGAUACUAUGACAACCUACUACCUCA | 0.143 ± 0.013
GGAGUGGAUAACUAUACAACCUACUACCUCA | 0.0667 ± 0.0071
GGAGACGAUACUAUACAACCUACUCCUCA | 0.0114 ± 0.0032

system: EfPiwi piRISC loaded with piRNA #1 (26 nt); assay: pre-steady-state target cleavage rate (min^-1); auxiliary factor: 500 nM Ephydatia muelleri Gtsf1; guide: piRNA #1 5'p-UGAGGUAGUAGGUUGUAUAGUAUCCA; MIWI and MILI are mouse PIWI proteins and EfPiwi is from a freshwater sponge; tags in brackets are library labels; higher = faster piRNA-guided slicing of the target; details: not given
How it was run: as §1

Sequence | pre-steady-state target cleavage rate
GGAGACCUUACUAUACAACCUACUACCUCC [g2:g22:cont:t1C] | 0.0065 ± 0.0027
GGAGUGGAUACUAUACAACCUACUACGACA | 0.00539 ± 0.0025
GGAGAGGAUACUAUACAACCGACUACCUCA | 0.00504 ± 0.002
GGAGACCAUACUAUACAACUACUACCUCA | 0.00486 ± 0.0035
GGAGACCUAAGUUUACAACCUACUACCUCA | 0.00645 ± 0.0046
GGAGACGUUACAAUACAACCUACUACCUCA | 0.0105 ± 0.0045
GGAGACGAAACUAUUCAACCUACUACCUCA | 0.00439 ± 0.0036
GGAGACGAUACUAUACAACCUACUACCUAA | 0.103 ± 0.033
GGAGACGAUACUUUACAACCAACUACCUCA | 0.00358 ± 0.0022
GGAGAGGAUACUAUACAACCUAAUACCUCA | 0.00595 ± 0.0025
GGAGAGGAUACUAUACAACCUACUACCUAA | 0.0131 ± 0.0058
GGAGACCUUAACUAUACAACCUACUACCUCA | 0.113 ± 0.039
GGAGAGGAUACUAUUCAACCUACUAGCUCA | 0.00239 ± 0.0015
GGAGACCUAUCUAUACAACCUACAACCUCA | 0.00366 ± 0.0032
GGAGUGGAUACUUUACAACCUACUACCUCA | 0.00658 ± 0.0035
GGAGAGGAUACUAUACAACCAACUACCUCA | 0.00561 ± 0.002
GGAGUGGAUACUAUAUAACCUACUACCUCA | 0.117 ± 0.045
GGAGACGAUACUAUAGUACCUACUACCUCA | 0.00438 ± 0.0021
GGAGACCUAUGAUUACAACCUACUACCUCA [g2:g17:cont:t1A] | 0.00451 ± 0.0032
GGAGUGGAUAGUAUACAACCUAGUACCUCA | 0.00264 ± 0.0018

Sequence | pre-steady-state target cleavage rate
GGAGACGCAUACUAUACAACCUACUACCUCA | 0.0478 ± 0.018
GGAGAGGAUACUAAACAACCUACUACCUCA | 0.00787 ± 0.0036
GGAGUGCAUACUAUACAUCCUACUACCUCA | 0.0107 ± 0.0041
GGAGACGAAUCUAUACAACCUACUACCUCA | 0.0517 ± 0.018
GGAGAGGAUACUAUUCAUCCUACUACCUCA | 0.00619 ± 0.0034
GGAGACCAUACUAUACAACCUACUACUCUCA | 0.00773 ± 0.0036
GGAGUGGAUACAAUACAACCUACUACGUCA | 0.0038 ± 0.0016
GGAGUGGUUACUAUACAACCUAGUACCUCA | 0.00359 ± 0.0015
GGAGACGAUACUUUACAUCCUACUACCUCA | 0.00465 ± 0.0027
GGAGACCUAUCUAUACAACGUACUACCACA | 0.00343 ± 0.0031
GGAGUCCAUACUAUACAACCUACUACCUCA | 0.0575 ± 0.019
GGAGUGGAUACUAUACAACGUUCUACCUCA | 0.00461 ± 0.0022
GGAGACCUUACUAUACAACCUACUCCCUCA | 0.00342 ± 0.0031
GGAGUGGAUACUAUACAACCUACUUCCUCA | 0.00544 ± 0.0029
GGAGACCUAUGAAUCACAACCUACUACCUCA | 0.00389 ± 0.0034
GGAGAGGAUACUAUACAACCUAGCUACCUCA | 0.0038 ± 0.0017
GGAGACGAUACUAUACAACCAACAACCUCA | 0.00278 ± 0.0019
GGAGAGGAUACUAUGACAACCUACUACCUCA | 0.102 ± 0.041
GGAGUGGAUAACUAUACAACCUACUACCUCA | 0.0101 ± 0.0044
GGAGACGAUACUAUACAACCUACUCCUCA | 0.0048 ± 0.0022
